Rows were chosen to be rich in hits. Some 7.9% of all compounds tested hit in one or more screens of this group.
NOMO-1 viab: NOMO-1 AML cell viability reduction, primary screen, STK33 inhibitor project, CellTiter-Glo luminescence; NOMO-1 AML viability, 72 h; inhibition, % (concentration not given with the values); actives 7.5% (n = 37,000); in the data active = inhibition above about 80%
MITF inh: inhibitors of MITF, primary screen, MITF inhibitor project, cell-based, luminescence; actives 0.28% (n = 37,000); AID 2240, 2010; inhibition, % (concentration not given with the values); TRPM1 promoter luciferase, 24 h; in the data active = inhibition above about 85%;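 also: human melanocyte line stably carrying TRPM1 promoter luciferase reporter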
Hedgehog inh: Hedgehog pathway signaling inhibitors, primary screen, luminescence, Shh-LIGHT2 cells, Gli-luciferase | Shh-LIGHT2 Gli-luciferase reporter, 30 h | inhibition, % (no concentration beside the values) | actives 2.1% (n = 22,000);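 active = mean inhibition across valid replicates above about 65%, limit read from the data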;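 also: pathway switched on by Shh-conditioned medium diluted 1 in 25 in low serum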
* = called active by the depositor; ? = inconclusive; · = not tested or not shown.

SMILES | NOMO-1 viab | MITF inh | Hedgehog inh
CC(C)(C)c1cc(C(=O)CSc2nc3ccccc3[nH]2)cc(C(C)(C)C)c1O | 102* | ? | ·
C[C@@H]1CN([C@H](C)CO)C(=O)c2cccc(NC(=O)c3cnccn3)c2O[C@H]1CN(C)S(=O)(=O)c1cccs1 | 1 | -8 | 28
CCOC(=O)c1c(NC(=O)Cn2cnc3ccccc3c2=O)sc2c1CCCC2 | 26 | -9 | ·
C[C@@H]1CCCCO[C@@H](CN(C)Cc2ccc(C(=O)Nc3ccccc3N)cc2)[C@@H](C)CN([C@H](C)CO)C(=O)c2cc(NS(=O)(=O)c3ccccc3)ccc2O1 | 140* | 16 | ·
C[C@H](CO)N1C[C@H](C)[C@@H](CN(C)Cc2ccc(C(F)(F)F)cc2)Oc2c(NC(=O)Nc3ccc(C(F)(F)F)cc3)cccc2C1=O | 105* | 14 | -6
CCOC(=O)CS(=O)(=O)c1nc(-c2ccc(F)cc2)cc(C(F)(F)F)n1 | 135* | 42 | ·
O=C(CSc1nc2ccccc2s1)Nc1ccccc1C(=O)c1ccccc1 | 10 | 23 | ·
CCOC(=O)c1ccc(NC(=O)CSc2nc3cc4ccccc4cc3[nH]2)cc1 | 111* | -9 | ·
C=CCn1c(=S)sc2c(Sc3nnc(-c4ccco4)o3)ncnc21 | 115* | 67 | 73*
CN1C(=O)C(O)(CC(=O)c2ccco2)c2cc(Cl)ccc21 (stereo not given) | 133* | 24 | ·
CCc1cc(-c2n[nH]c(C(=O)O)c2-c2nc(C)cs2)c(O)cc1O | 8 | 3 | ·
N#C/C(=C\Nc1cc(C(F)(F)F)cc(C(F)(F)F)c1)S(=O)(=O)c1ccccn1 | 19 | 20 | -8
CC1(C)C[C@H]2C3=CCC4[C@@]5(C)CC[C@H](O[C@@H]6O[C@H](CO)[C@@H](O)[C@H](O)[C@H]6O)C(C)(C)C5CC[C@@]4(C)[C@]3(C)CC[C@@]2(C(=O)O[C@@H]2O[C@H](CO)[C@@H](O)[C@H](O)[C@H]2O)CC1O (stereo not given in full) | -5 | -2 | 5
C=C[C@]1(C)C[C@H](O)[C@H]2C(=C)C(=O)O[C@@H]2[C@H]1C(=C)CO | 53 | 0 | -10
Cc1noc(C)c1S(=O)(=O)Nc1ccc2c(c1)C(=O)N([C@H](C)CO)C[C@@H](C)[C@@H](CN(C)C(=O)Nc1ccc(C(F)(F)F)cc1)O2 | 4 | -11 | -8
C[C@@H]1CN([C@H](C)CO)C(=O)Cc2cc(NC(=O)Cc3cn(C)c4ccccc34)ccc2O[C@H]1CN(C)S(=O)(=O)c1cccs1 | 9 | 6 | -24
CC(C)(O[C@@H]1O[C@H](CO)[C@@H](O)[C@H](O)[C@H]1O)[C@@H](O)COc1c2ccoc2cc2oc(=O)ccc12 | 11 | -1 | -30
C[C@@H]1CCCCO[C@H](CN(C)Cc2ccc(C(F)(F)F)cc2)[C@@H](C)CN([C@H](C)CO)C(=O)c2cc(NC(=O)C3CCCCC3)ccc2O1 | 72 | 20 | 66*
C[C@H](CO)N1C[C@H](C)[C@H](CN(C)Cc2ccc(Oc3ccccc3)cc2)Oc2ccc(NC(=O)Nc3cccc4ccccc34)cc2CC1=O | 10 | -11 | 8
COc1ccc(OCC(=O)Nc2cc(-c3nnc(OC)c4ccccc34)ccc2N2CCCCC2)cc1 | 89* | 73 | ·
CC#CC#C/C=C1\C=CC2(OC=CC2OC(=O)C=C(C)C)O1 (stereo not given) | · | · | -22
O=C(CSc1nnnn1-c1ccccc1Cl)Nc1ccc(Br)cc1 | -7 | 10 | ·
Cc1cc2nnc(SCC(=O)c3cc(C)n(Cc4ccccc4)c3C)n2c2ccccc12 | 131* | -12 | ·
C[C@H]1CN([C@@H](C)CO)C(=O)c2cccc(NC(=O)c3ccc(-c4nccs4)cc3)c2O[C@H]1CN(C)Cc1ccc(Cl)c(Cl)c1 | 102* | 33 | 2
COc1ccc(NC(=O)Nc2ccc3c(c2)CC(=O)N([C@@H](C)CO)C[C@@H](C)[C@@H](CN(C)Cc2ccc(Oc4ccccc4)cc2)O3)cc1 | 60 | 14 | 28
Cc1noc(C)c1S(=O)(=O)Nc1ccc2c(c1)CC(=O)N([C@@H](C)CO)C[C@H](C)[C@H](CN(C)Cc1ccc(C(F)(F)F)cc1)O2 | 83* | 8 | 18
C[C@@H]1CN([C@H](C)CO)C(=O)Cc2cc(NC(=O)Nc3ccc(C(F)(F)F)cc3)ccc2O[C@H]1CN(C)Cc1ccccc1 | 65 | 12 | 16
CCOC(=O)c1c(NC(=S)NC(=O)c2ccc(OC)c([N+](=O)[O-])c2)sc2c1CCC2 | -6 | -2 | ·
COC(=O)c1cccc(C(=O)Nc2ccc(F)cc2)n1 | ? | 1 | ·
CC1(C)CC[C@]2(C(=O)O[C@@H]3O[C@H](CO)[C@@H](O)[C@H](O)[C@H]3O)CC[C@]3(C)C(=CCC4[C@@]5(C)C[C@H](O)[C@H](O[C@@H]6O[C@H](C(=O)O)[C@@H](O)[C@H](O)[C@H]6O)[C@@](C)(CO)C5CC[C@]43C)C2C1 (stereo not given in full) | 0 | 2 | -18

Bioassay records as filed in PubChem.
